Screening results: PubChem, National Center for Advancing Translational Sciences (NCATS)
In the library only some 6.6% were active in any assay of this set; here they are far more common.
TGFb inhibitor = TGF-b pathway inhibition; HepG2 CAGA-GFP TGF-b/SMAD3 reporter, GFP fluorescence, 18 h; TGF-beta stimulated, 500 pg/mL final; Potency, µM (doses to about 46.1 µM), for inactives: at the highest dose activity, negative = inhibition, actives largely listed as inhibitors; 410,000 compounds, 1.2% hits; AID 588855; also: % is scaled to controls: 0 for no effect and ±100 for the full control effect; nearly all actives have a fitted effect of over 65% in size
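Inhibition of TGF-beta-driven CAGA-GFP reporter expression in HEPG2 cells is measured by cellular GFP fluorescence after 18 h stimulation with 500 pg/mL recombinant TGF-beta in 1% FBS medium at 37 degrees C.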
KB-3-1 tox = KB-3-1 parental cell cytotoxicity. KB-3-1 viability, CellTiter-Glo ATP luminescence, 72 h. Potency, µM (series often up to 46.1 µM), most hits filed as cytotoxic. 400,000 compounds, 1.4% hits. AID 1347075; also: % is scaled to controls: 0 for no effect and ±100 for the full control effect; nearly all actives have a fitted effect of over 60% in size
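KB-3-1 parental drug-naive adenocarcinoma cells in DMEM/10% FBS, incubated 72 h at 37 C with pin-transferred compounds across a concentration series. Viability by CellTiter-Glo luminescence; concentration-response curves fitted after normalization.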
HepG2 tox = counter-screen for TGF-b inhibitors: cytotoxicity in HepG2 cells; Potency, µM (top dose mostly 46.1 µM), for inactives: at the top dose activity change, negative = cytotoxicity, hits mostly cytotoxic; AID 588856; HepG2 CAGA-GFP viability, ATP luminescence, 18 h; 410,000 compounds, 0.76% hits
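CellTiter-Glo luminescence gave cytotoxicity after 18 hours at 37 degrees C. The cells were HepG2 CAGA-GFP in 1% FBS DMEM, stimulated with 500 pg/mL TGF-beta after compound addition. %Activity was normalised to no-cell wells (complete cell-killing) and DMSO (no toxicity), and curves were fitted and classified.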
HT1080NT lethal = kills 2HG-producing HT-1080-NT fibrosarcoma cells; 360,000 compounds, 1.6% hits; AID 686970; Potency, µM (top dose mostly 46.1 µM), without a hit: at the top dose activity, negative = less viability, most hits filed as cytotoxic; HT-1080-NT fibrosarcoma viability, CellTiter-Glo ATP luminescence, 48 h;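 also: NT is the 2HG producing partner of a matched IDH1 knockdown line; 0% = DMSO-treated cells and -100% = media-only wells without cells; nearly all actives have a fitted effect of over 55% in size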
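Viability by CellTiter-Glo luminescence after 48 h compound exposure at 37C of HT-1080-NT cells (750/well, RPMI, 5% FBS). % activity scaled between DMSO wells and medium-only wells, then curve-fitted and categorized by curve class.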
HT1080 IDH1KD tx = kills HT-1080 cells with IDH1 knockdown; 360,000 compounds, 2% hits; AID 686971; Potency, µM (series often up to 46.1 µM), for the others: top-dose activity, negative = toxicity, usual class: cytotoxic; HT-1080 IDH1 knockdown viability, ATP luminescence, 48 h;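 also: 0% = DMSO wells and -100% = cell-free medium wells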
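% activity derives from luminescence (CellTiter-Glo), normalised to DMSO and no-cell wells. HT-1080-IDH1KD cells, 750/well, had 48 h compound exposure at 37 °C.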
KB-V1 cytotox = KB-V1 MDR subline cytotoxicity. 400,000 compounds, 3.4% hits. KB-V1 MDR cells viability, CellTiter-Glo, 72 h. Potency, µM (top dose mostly 46.1 µM), hits mostly cytotoxic; also: % is scaled to controls: 0 for no effect and ±100 for the full control effect; nearly all actives have a fitted effect of over 60% in size
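Readout: CellTiter-Glo luminescence, 10 min after addition. Cells: KB-V1 MDR subline, 72 h at 37 degrees C with compound. Analysis: corrected, normalized data fitted to concentration-effect curves.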
Active calls of the source: *; i = inactive; ? = inconclusive; nt = not tested or not shown; ! = not active in a repeat. Calls follow the shape of the dose curve; as a rule, active = well fitted curve in the direction sought with a large enough effect; inconclusive = small, poorly fitted or top-dose-only effect, or another doubt; inactive = no such curve, though single readings can be large; an effect the other way counts as inactive or inconclusive. Potency is read from the fitted curve at half-maximal effect.

SMILES | TGFb inhibitor | KB-3-1 tox | HepG2 tox | HT1080NT lethal | HT1080 IDH1KD tx | KB-V1 cytotox
O=C(NNC(=S)Nc1cccc(Cl)c1)c1ccccc1OC(F)F | 13µM* | ? | 4.5µM* | ? | ? | ?
N=c1c2c(-c3ccccc3)c(-c3ccccc3)n(Cc3ccco3)c2ncn1CCN1CCOCC1 | ? | ? | -53% | ? | ? | ?
O=C(/C=C/c1ccccc1)c1ccc2c(c1)OCO2 | ? | i | -75% | -18% | 0% | i
O=C(N/N=C/c1cccc2ccccc12)c1cc2ccccc2o1 | -18% | ? | -15% | -27% | ? | ?
Cc1ccc2oc(/N=C(\N)NC(=O)C3CC3)nc2c1 | -18% | ? | -17% | -14% | ? | 5.2µM*
Cc1ccc(-n2cc(CN3CCC(O)(c4ccccn4)CC3)c(-c3ccc(F)cc3)n2)cc1 | ? | i | -51% | 16µM* | ? | ?
COc1ccc(C(CNC(=O)c2cccc(S(=O)(=O)NCc3ccccc3)c2)N2CCOCC2)cc1 (stereo not given) | -2% | i | -1% | 0% | 0% | 18µM*
CCCCCCN1C[C@H](n2cc(COC(=O)c3ccccc3)nn2)[C@@H](O)C[C@@H]1c1ccc(Cl)cc1 | ? | ? | -139% | ? | ? | 21µM*
CCC1=NN(C(=O)Cc2ccc(OC)c(OC)c2)C(O)(C(F)(F)F)C1 (stereo not given) | 0% | i | 10% | 7% | 14% | 15µM*
COc1ccc(Cl)cc1NC(=O)[C@H]1O[C@@H]2OC(C)(C)O[C@@H]2[C@H]2OC(C)(C)O[C@H]21 | -11% | i | -11% | nt | nt | i
Nc1ccc(N2CCN(c3cccc(Cl)c3)CC2)cc1 | -37% | ? | -1% | 6% | 1% | 21µM*
Cc1ccc(Cl)cc1-c1cc(C(=O)NCc2cc(C(F)(F)F)cc(C(F)(F)F)c2)[nH]n1 | 11µM* | ? | -50% | ? | ? | ?
Clc1ccc(CO/N=C/c2c(-c3ccccc3)nc3n2CCS3)c(Cl)c1 | ? | i | -18% | -5% | -18% | 15µM*
CCOC(=O)N1CCN(CCC(=O)c2ccc(Br)cc2)CC1 | -27% | i | -29% | ? | ? | i
CCCSc1nc(C)c2cc(C)cc(C)c2n1 | -13% | i | 4% | 21% | 9% | i
CC(C)Cc1ccc(C(C)C(N)=NCCc2ccccc2)cc1 (stereo not given) | ? | ? | 18µM* | 16µM* | 18µM* | ?
CC(=O)Nc1ccccc1-c1nc2ccccc2n(C(C)C(=O)c2ccc(C)c(C)c2)c1=O (stereo not given) | 2% | i | -15% | nt | nt | ?
Cc1cc(NC(=O)NCc2ccc3c(c2)CCN3C(=O)c2ccccc2)ccc1Br | ? | nt | -3% | nt | nt | nt
CC1CC(NC(=O)c2c(O)nc3ccccn3c2=O)CC(C)(C)C1 (stereo not given) | ? | i | -12% | -4% | -1% | 21µM*
CC(=O)c1c(C)[nH]c(C(=O)COC(=O)CCSc2ccccc2)c1C | -5% | i | -13% | 15% | 1% | ?
CN(C(=O)c1cccc(NC(=O)Cc2ccc(NC(=O)C3CCCN(C(=O)CCc4ccccc4)C3)cc2)c1)C1CCC1 (stereo not given) | ? | i | -22% | -19% | -11% | i
COc1ccc(S(=O)(=O)N(CCc2ccccc2)CC(=O)NCc2ccc(C)cc2)cc1 | ? | ? | -9% | nt | nt | i
CCOC(=O)c1cc(-c2ccccc2)nc2c(O)cccc12 | ? | i | -53% | -1% | -23% | i
COc1ccc(/C=C2\SC(N3CCc4ccccc4C3)=NC2=O)cc1OC | -22% | ? | -38% | ? | ? | 12µM*
COc1ccc(/C=N/NC(=O)c2cccc3ccccc23)c(OC)c1OC | -11% | ? | -10% | ? | 16µM* | ?
SMILES | TGFb inhibitor | KB-3-1 tox | HepG2 tox | HT1080NT lethal | HT1080 IDH1KD tx | KB-V1 cytotox
CC(=O)Nc1cc(-c2ccc(N3CCN(C)CC3)cc2)cn2c(-c3cccc(C(C)=O)c3)cnc12 | ? | i | -59% | -19% | -29% | i
O=C(NCc1cccnc1)OC1CC2CC1[C@H]1CCCCN1C2=O (stereo not given in full) | nt | i | nt | -6% | 1% | i
COc1ccc(-n2c(=O)c3sc4ccccc4c3n(C)c2=O)cc1 | -11% | i | 2% | nt | nt | i
O=C(Nc1ccc2ccccc2c1)N1CCCN(CCOc2ccccc2)CC1 | -28% | ? | -4% | -8% | 5% | 15µM*
O=C(c1sc2ccccc2c1Cl)N(Cc1ccccc1Cl)C1CCS(=O)(=O)C1 (stereo not given) | 0% | ? | -1% | -6% | ? | 8.2µM*
CCCCOc1cccc(C(=O)Nc2ccc(NC(=O)c3cccs3)cc2)c1 | -22% | i | -45% | 21µM* | 15µM* | i
COc1ccc(OC)c(NC(=O)Nc2cc(NC(=O)Nc3cc(OC)ccc3OC)c(C)nc2C)c1 | 17% | ? | -6% | 18µM* | 23µM* | i
CCOC(=O)Cn1c(=O)oc2cc(S(=O)(=O)N3CCC(C(=O)OCC)CC3)ccc21 | 4% | i | -14% | nt | nt | i
COc1cccc(NC(=S)N(CCCN2CCCC2)Cc2cccn2Cc2ccc(Cl)cc2)c1 | ? | ? | -178% | 21µM* | 18µM* | ?
CCOC(=O)c1c(C)[nH]c(C(=O)CN2C(=O)NC(C)(c3ccc4ccccc4c3)C2=O)c1C (stereo not given) | ? | i | -15% | ? | ? | 10µM*
O=C(C=C=Nc1ccccc1)C(=O)N=C=Cc1ccccc1 | ? | i | -55% | 6.5µM* | 3.7µM* | i
COc1ccc(/C=C/c2nc3ccccc3n2C)cc1 | -4% | 5.2µM* | -13% | 5.2µM* | 4.6µM* | 4.1µM*
COc1ccccc1CN1CCC(CNS(=O)(=O)c2cc(-c3onc(C)c3C)ccc2OC)CC1 | ? | i | -16% | 18µM* | 18µM* | i
CCOc1ccc(C(=O)Nc2cc(-c3cn4cccnc4n3)ccc2C)cc1OCC | 9% | nt | -13% | nt | nt | nt
COc1ccc(C(=O)NC(=S)Nc2ccccc2N2CCOCC2)cc1[N+](=O)[O-] | 0% | ? | 8% | -11% | -15% | ?
O=C1c2cccc3cc([N+](=O)[O-])cc(c23)C(=O)N1CCN1CCCC1 | 5µM* | ? | -41% | ? | 2.3µM* | ?
O=C(/C=C/c1ccco1)NC(=S)Nc1cccc(-c2nc3ccccc3o2)c1 | ? | ? | 0% | 5.2µM* | 5.8µM* | 8.2µM*
